The values that follow come from PubChem BioAssay AID2314 (National Center for Advancing Translational Sciences (NCATS), 2010).

In all, about 300,000 compounds went through this assay and about 37,000 (12%) were called active. The full list was thinned out, with actives kept by preference. Values without a mark were called inactive. Rule as the data show it: active = max response mostly above about 13% (no sharp cut-off); inactive = mostly below about 14%.

The nature of this test: Cycloheximide Counterscreen for Small Molecule Inhibitors of Shiga Toxin. Also: read at 38.3 µM for the half of the compounds with a filed dose; 0% is about no effect. Conditions: cell reporter, cycloheximide protein synthesis inhibition counterscreen; stronger effect = higher value. (In general: The purpose of a counterscreen is to sort out artefacts and off-target activity.)
Consider `CCOC(=O)c1cc(C)sc1NC(=O)C1CCC1`, for which the max response is 6.29%.

In the case of `CCN(CC)S(=O)(=O)c1ccc(N2CC(C(=O)NCc3cccnc3)CC2=O)cc1` (stereo not drawn), the max response was -8.09%.

`O=[N+]([O-])c1ccc2[nH]c3c(c2c1)CCCC3O` (stereo not drawn): the max response was -4.82%.

With `CC1(C)Cc2c(sc(NC(=O)C(=O)NCC3CCCO3)c2C(=O)O)CO1` (stereo not drawn), the max response is 0.548%.

With `Cc1occc1C(=O)NC1CCCN(Cc2ccc(CC(C)C)cc2)C1` (stereo not drawn), the max response was 9.49%.

Turning to `c1cnc(Nc2nc(-c3ccc4ccccc4c3)cs2)nc1`, the max response is 42.5% (active).

As for `COc1cccc(NC(=O)CN2CCN(CC(=O)Nc3ccccc3Cl)CC2)c1`, the max response was -0.686%.

On to `Cc1ccc(NC(=S)N(Cc2ccco2)C(C)c2cccs2)cc1` (stereo not drawn), for which the max response was 15.6% (active).

For the compound `Cc1cc(C)cc(NC(=S)NCCc2c[nH]c3ccccc23)c1`, the max response was -3.82%.

`O=C(O)CCc1nc2cc(Cl)ccc2n(Cc2ccccc2)c1=O`: the max response was -1.53%.

As for `CCC(CC)c1nnc(NC(=O)/C=C/c2ccco2)s1`, the max response was 17.5%.

As for `O=c1c(Cl)c(NC2CC2)cnn1-c1ccccc1`, the max response is 31.2% (active).

For the compound `O=C(Nc1ccc(O)cc1)c1ccc(NC(=O)c2ccco2)cc1`, the max response is 31.9% (active).

For the compound `Cc1ccc(C(=O)NC(=S)Nc2ccc3[nH]c(=O)[nH]c3c2)cc1C`, the max response is 2.1%.

In the case of `CCc1cccc(C)c1NS(=O)(=O)c1c(C)nc2sccn2c1=O`, the max response is -1.71%.

Consider `CC(C)(C)c1ccc(C(=O)N2CCN(CCNC(=O)C(=O)Nc3ccc(F)cc3)CC2)cc1`, for which the max response was 5.93%.

As to `COc1cc(Cl)c(C)cc1NC(=O)COC(=O)c1cc(SC)ccc1Cl`, the max response is -1.86%.

As to `Cc1cccc(NC(=O)Cn2cc(C(=O)c3ccco3)c3ccccc32)c1`, the max response is -2.38%.

As for `Cn1c(SCc2ccc(F)cc2)nnc1-c1ccncc1`, the max response is 10.5%.

Turning to `O=C(CSc1nnc(-c2ccccc2)o1)N1CCOCC1`, the max response is -2.26%.

With `CCN(CC)S(=O)(=O)c1ccc(N2CCN(C)CC2)c(NC(=O)Nc2ccccc2F)c1`, the max response is -3.4%.

For the compound `Cc1cccc([C@@H]2[C@@H]3C(=O)N(Cc4ccccc4)C(=O)[C@@H]3[C@]3(C)C(=O)N(c4ccc(Br)cc4)C(=O)N23)c1`, the max response was 7.73%.

As for `O=C(COc1ccc2c3c(c(=O)oc2c1)CCC3)NC1CCCCC1`, the max response is 1.97%.

`CC1CCN(S(=O)(=O)c2ccc3[nH]c(=O)ccc3c2)CC1`: the max response is 0.735%.

As to `CN(C(=O)CC1C(=O)NCCN1Cc1ccc(F)cc1Cl)C1CCCCC1` (stereo not drawn), the max response is -2.54%.

With `Cc1ccc(C(=O)NCCc2nnc(SCC(=O)Nc3cccc(C(=O)O)c3)n2C)cc1`, the max response was -0.755%.

As to `COC(=O)c1sc(-c2ccc(C(C)(C)C)cc2)cc1NC(=O)/C=C/C(=O)O`, the max response is 45.7% (active).

Turning to `C1=C(CCNc2ncnc3c2cnn3-c2ccccc2)CCCC1`, the max response was 34.6% (active).

Regarding `CCOC(=O)N1CCN(C(=O)c2ccccc2N(Cc2ccccc2)S(=O)(=O)c2ccc(OC)cc2)CC1`, the max response was -5.35%.

For `Cc1nn(CCCC(=O)NCc2ccccc2Cl)c(=O)c2nccn12`, the max response was -3.04%.

Take `CCn1c(CC(=O)Nc2ccccc2C)nnc1SCC(=O)NC1=NCCS1`: the max response is 7.82%.

On to `Cc1ccc(N(CC(=O)NCC2CCCO2)C(=O)CNS(=O)(=O)c2ccc(Cl)cc2)cc1` (stereo not drawn), for which the max response is -3.88%.

On to `COc1cc(CCC(=O)N2CCN(c3ccccc3Cl)CC2)cc(OC)c1OC`, for which the max response is -5.65%.

In the case of `C/C(=N\NC(=O)Cc1ccccc1[N+](=O)[O-])c1cccnc1`, the max response was -0.525%.

With `CCOc1ccc(N(CC)S(=O)(=O)c2cccc3nsnc23)cc1`, the max response was -1.34%.

With `Cc1c(OC(C)C(=O)NCC2CCC(C(=O)O)CC2)ccc2c1oc(=O)c1ccccc12` (stereo not drawn), the max response was -1.17%.

Turning to `C[C@H](NC(=O)C1CC(=O)N(c2ccc3c(c2)OCCO3)C1)C(=O)N1CCC(C(=O)O)CC1` (stereo partly drawn), the max response was 7.17%.

`Cc1cc(=O)n2nc(N3CCC(C(=O)Nc4c(F)c(F)c(F)c(F)c4F)CC3)sc2n1`: the max response is 4.09%.

As for `Cc1ccc(-n2c(SCC(=O)N/N=C/C=C/c3ccccc3[N+](=O)[O-])nc3ccccc3c2=O)cc1`, the max response is -7.24%.

For the compound `COc1cccc(OC)c1C(=O)Nc1ccc2c(c1)n(C)c(=O)n2C`, the max response is -0.414%.

For `COc1cccc(/C=N\NC(=O)C2=NNC(=O)C2C)c1O` (stereo not drawn), the max response was 32.5% (active).

Turning to `O=C(CN1C(=O)/C(=C\c2ccccc2F)SC1=S)Nc1nc2ccccc2s1`, the max response was 47.4% (active).

Take `CCc1nnc(NC(=O)CCC(=O)O)s1`: the max response was -1.47%.

For the compound `CN(C)c1ccc(-c2nnc(-c3cccnc3)o2)cc1`, the max response was 56.2% (active).

For `CCOC(=O)C(Cc1ccccc1)NC(=O)CCC(=O)c1ccc(OC)cc1` (stereo not drawn), the max response was -1.47%.

Turning to `Cc1cccc(C)c1NC(=O)CSc1nc2c([nH]1)c(=O)n(C)c(=O)n2C`, the max response was -6.42%.

For the compound `Cc1cccc(NC(=S)NCCc2ccc(Cl)cc2)c1C`, the max response was 17.3% (active).

Take `COc1ccc(CNC(=O)C2CCN(C(=O)c3ccco3)CC2)cc1`: the max response was -5.74%.

Turning to `COc1ccc2c(CC(=O)N3CCc4cc(OC)c(OC)cc4C3)coc2c1`, the max response was -5.51%.

As for `Cc1ccccc1OCc1nnc(SCC(=O)N2c3ccccc3Sc3ccc(Cl)cc32)o1`, the max response was -2.04%.

For the compound `Cc1csc(NC(=O)CSc2nnc(-c3cccnc3)o2)n1`, the max response was -7.35%.

Consider `CC(CC(=O)O)CC(=O)NNC(=O)c1cccc(Br)c1` (stereo not drawn), for which the max response is -1.69%.

Turning to `COc1ccccc1OCC(=O)Nc1c2c(nn1-c1ccc(F)cc1)CS(=O)(=O)C2`, the max response is -3.21%.

Consider `O=C(N/C(=C\c1ccc([N+](=O)[O-])cc1)C(=O)N1CCOCC1)c1cccc(Br)c1`, for which the max response was 0.841%.

In the case of `CCOC(=O)C1=C(CCc2ccccc2)NC(=O)NC1c1ccc2ccccc2c1` (stereo not drawn), the max response was -1.16%.

As for `Cc1ccn2c(=O)c(C(=O)NCCC3=CCCCC3)c(O)nc2c1`, the max response is 16.1%.

For `Cc1cc(C)cc(NC(=O)CSCc2cnn(-c3ccccc3)c2-n2cccc2)c1`, the max response was 16.3%.

For `O=C(c1cc2ccccc2o1)N1CCN(Cc2ccccc2)CC1`, the max response is 20.5% (active).

For `CC(CC(=O)N1CCN(c2ccccc2)CC1)S(=O)(=O)c1ccc2c(c1)NC(=O)CS2` (stereo not drawn), the max response was 1.2%.

As for `CCOc1ccc(NC(=S)NC(=O)/C=C/c2ccc(OC)cc2)c([N+](=O)[O-])c1`, the max response was 9.22%.

Regarding `CCOc1ccc(Nc2oc(Cc3ccccc3)nc2C#N)cc1`, the max response is 31.6% (active).

Regarding `CN(C)S(=O)(=O)c1ccc(N/C=C(\[N+](=O)[O-])S(=O)(=O)c2ccccc2)cc1`, the max response is -2.27%.

With `O=C(Cn1nc(Cc2cccnc2)c2ccccc2c1=O)NCC1COc2ccccc2O1` (stereo not drawn), the max response is -4.83%.

With `Cc1cc(C)c2c3c(sc2n1)C(c1ccccc1)C(C#N)=C(N)O3` (stereo not drawn), the max response was -1.32%.

With `CCc1cc2c(NC(Cc3ccccc3)C(=O)O)ncnc2s1` (stereo not drawn), the max response was 1.45%.

In the case of `CCCN(CCC)C(=S)Nc1cc(C(=O)OC)ccc1C(=O)OC`, the max response was -1.36%.

For `CCCNC(=S)N1CCCC(c2nc3ccccc3[nH]2)C1` (stereo not drawn), the max response is -2.62%.

For the compound `Cc1ccccc1CSc1nnc(-c2ccccn2)n1N`, the max response is 27% (active).

Regarding `CC(C)COP(=O)(c1ccc(N(C)C)cc1)C(Nc1ccccc1)c1cccnc1` (stereo not drawn), the max response was -7.16%.

Regarding `COCC1CCN(C(=O)CCc2nnc(C3(c4ccc(Cl)cc4)CCC3)o2)C1` (stereo not drawn), the max response was 44% (active).

Regarding `Cc1ccc(CNC(=O)CN2CCN(Cc3ccc(Cl)cc3)C2=O)cc1`, the max response was -4.69%.

On to `O=C(CCSc1ccccc1)N1CCN(c2ccccc2F)CC1`, for which the max response was 48.8% (active).

Regarding `CCS(=O)(=O)c1ccc2oc(SCC(=O)N3c4ccccc4CC3C)nc2c1` (stereo not drawn), the max response is -5.84%.

As for `COc1ccc(CN(C)C(=S)Nc2ccc(Cl)cc2Cl)cc1`, the max response was -0.677%.

In the case of `COc1ccc(C(CC(=O)Nc2ccc(C)cc2)NC(=O)C(F)(F)F)cc1` (stereo not drawn), the max response was 12.7% (active).

As for `Cc1cc(/C=C2\SC(=O)N(C)C2=O)c(C)n1-c1cccc(C(=O)O)c1`, the max response is 10.2%.

As to `Cc1ccc(SCC(=O)c2sc(-c3ccccc3)nc2C)cc1`, the max response is -0.538%.

In the case of `Cc1ccc(Nc2nc(N)nc(CN3CCN(Cc4ccccc4)CC3)n2)cc1Cl`, the max response is -3.89%.

`CCOc1ccccc1N1CCN(C(=O)COc2ccc3c(C)cc(=O)oc3c2)CC1`: the max response was -3.54%.

For the compound `Cn1c(=NC(=O)C2CC2)sc2cc(F)cc(F)c21`, the max response is -0.185%.

Regarding `Cn1c(CC(=O)Nc2ccccc2)nnc1SCC(=O)c1ccccc1`, the max response is 3.65%.

With `COc1ccc(-c2nnc(SCc3cccnc3)o2)cc1`, the max response was 30.9% (active).

As for `CCC(=O)NC(Nc1nc2ccc(C)cc2s1)(C(=O)OC)C(F)(F)F` (stereo not drawn), the max response is 1.01%.

In the case of `COc1cccc(C(=O)NNC(=O)c2cccc(F)c2)c1`, the max response was 26.6% (active).

For the compound `Cc1cccc(NC(=O)Nc2cccc(Oc3c(F)c(F)c(F)c(F)c3F)c2)c1`, the max response is 7.92%.

Take `NS(=O)(=O)c1ccc(Nc2nc(-c3ccccc3)cs2)cc1`: the max response is 18.5%.

For the compound `CC1(C(=O)O)CCC(C(=O)Nc2ccc(Cl)c(Cl)c2)C1(C)C` (stereo not drawn), the max response was -1.72%.

For the compound `CCCOc1ccc(C2=CSC3=NCCN23)cc1Cl`, the max response was 1.92%.

In the case of `O=C(O)c1ccccc1C(=O)Nc1ccccc1[N+](=O)[O-]`, the max response was 0.991%.

As for `CSc1c(SCc2ccccc2)cnn(Cc2ccccc2)c1=O`, the max response was 5.89%.

`CCOC(=O)c1c(C(C#N)C#N)cc(C)nc1C`: the max response is 1.41%.

As to `CCOC(=O)c1cnc(SCC(=O)Nc2cccc(OC)c2)nc1N`, the max response is -6%.

As for `O=C(O)c1ccc(S(=O)(=O)N2CCOCC2)o1`, the max response was -6.82%.
